# According to ChEMBL document CHEMBL1961873, “Compounds: GSK PKIS; Assays: Nanosyn kinase panel” (2012):
# Tests used:
# [1] = target: Protein kinase C gamma type (Homo sapiens) (UniProt P05129); details: at 1 µM;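 further: each value is an averaged percent inhibition of the enzyme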
# [2] = target: T1, Protein kinase C iota type (Homo sapiens) (UniProt P41743); details: at 0.1 µM
# T1 sequence (whole entry): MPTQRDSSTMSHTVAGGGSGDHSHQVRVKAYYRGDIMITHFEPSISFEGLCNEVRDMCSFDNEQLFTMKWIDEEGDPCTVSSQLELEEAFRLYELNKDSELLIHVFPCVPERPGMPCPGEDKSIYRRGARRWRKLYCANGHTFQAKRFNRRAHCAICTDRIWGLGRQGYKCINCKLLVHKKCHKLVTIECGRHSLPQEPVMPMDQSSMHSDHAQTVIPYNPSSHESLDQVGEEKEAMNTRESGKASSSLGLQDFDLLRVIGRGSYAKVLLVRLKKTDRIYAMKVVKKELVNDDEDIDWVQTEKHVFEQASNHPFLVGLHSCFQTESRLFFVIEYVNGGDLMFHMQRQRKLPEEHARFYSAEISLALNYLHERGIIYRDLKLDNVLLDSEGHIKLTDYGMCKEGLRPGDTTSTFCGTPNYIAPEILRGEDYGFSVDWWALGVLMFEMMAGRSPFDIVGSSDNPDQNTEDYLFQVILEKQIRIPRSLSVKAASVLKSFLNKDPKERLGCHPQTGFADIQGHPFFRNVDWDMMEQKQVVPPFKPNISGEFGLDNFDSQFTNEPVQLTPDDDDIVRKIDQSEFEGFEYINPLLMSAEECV
# [3] = target: T1, Protein kinase C iota type (Homo sapiens); details: at 1 µM
# [4] = target: Protein kinase C theta type (Homo sapiens) (UniProt Q04759); details: at 0.1 µM
# [5] = target: Protein kinase C theta type (Homo sapiens) (UniProt Q04759); details: at 1 µM
# [6] = target: Protein kinase C beta type (Homo sapiens) (UniProt P05771); details: at 0.1 µM
# [7] = target: Protein kinase C beta type (Homo sapiens) (UniProt P05771); details: at 1 µM
# [8] = target: T2, Serine/threonine-protein kinase D1 (Homo sapiens) (UniProt Q15139); details: at 0.1 µM
# T2 sequence (whole entry): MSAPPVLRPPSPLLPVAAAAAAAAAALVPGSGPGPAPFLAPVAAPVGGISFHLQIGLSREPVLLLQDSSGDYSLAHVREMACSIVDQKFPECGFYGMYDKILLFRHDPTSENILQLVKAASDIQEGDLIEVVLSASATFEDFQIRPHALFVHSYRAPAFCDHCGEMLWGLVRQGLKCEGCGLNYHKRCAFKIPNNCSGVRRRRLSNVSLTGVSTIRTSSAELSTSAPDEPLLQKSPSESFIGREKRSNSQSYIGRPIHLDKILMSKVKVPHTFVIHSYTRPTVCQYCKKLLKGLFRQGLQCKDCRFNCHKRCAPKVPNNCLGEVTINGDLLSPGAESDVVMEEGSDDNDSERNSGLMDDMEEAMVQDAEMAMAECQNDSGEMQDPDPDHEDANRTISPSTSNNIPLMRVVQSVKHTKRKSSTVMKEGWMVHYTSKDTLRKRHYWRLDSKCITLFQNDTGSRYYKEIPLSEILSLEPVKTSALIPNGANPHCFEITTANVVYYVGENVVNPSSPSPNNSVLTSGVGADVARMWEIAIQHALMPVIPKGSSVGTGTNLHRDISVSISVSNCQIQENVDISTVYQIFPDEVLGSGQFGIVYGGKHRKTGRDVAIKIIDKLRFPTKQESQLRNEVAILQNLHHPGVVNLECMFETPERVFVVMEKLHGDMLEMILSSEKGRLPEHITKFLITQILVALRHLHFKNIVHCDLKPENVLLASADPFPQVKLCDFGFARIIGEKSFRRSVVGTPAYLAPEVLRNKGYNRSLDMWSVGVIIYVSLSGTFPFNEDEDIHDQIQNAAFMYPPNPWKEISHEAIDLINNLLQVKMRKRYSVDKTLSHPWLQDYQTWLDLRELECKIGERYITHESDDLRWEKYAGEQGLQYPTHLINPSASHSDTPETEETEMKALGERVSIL
# [9] = target: T2, Serine/threonine-protein kinase D1 (Homo sapiens); details: at 1 µM
# [10] = target: T3, Serine/threonine-protein kinase D2 (Homo sapiens) (UniProt Q9BZL6); details: at 0.1 µM
# T3 sequence (whole entry): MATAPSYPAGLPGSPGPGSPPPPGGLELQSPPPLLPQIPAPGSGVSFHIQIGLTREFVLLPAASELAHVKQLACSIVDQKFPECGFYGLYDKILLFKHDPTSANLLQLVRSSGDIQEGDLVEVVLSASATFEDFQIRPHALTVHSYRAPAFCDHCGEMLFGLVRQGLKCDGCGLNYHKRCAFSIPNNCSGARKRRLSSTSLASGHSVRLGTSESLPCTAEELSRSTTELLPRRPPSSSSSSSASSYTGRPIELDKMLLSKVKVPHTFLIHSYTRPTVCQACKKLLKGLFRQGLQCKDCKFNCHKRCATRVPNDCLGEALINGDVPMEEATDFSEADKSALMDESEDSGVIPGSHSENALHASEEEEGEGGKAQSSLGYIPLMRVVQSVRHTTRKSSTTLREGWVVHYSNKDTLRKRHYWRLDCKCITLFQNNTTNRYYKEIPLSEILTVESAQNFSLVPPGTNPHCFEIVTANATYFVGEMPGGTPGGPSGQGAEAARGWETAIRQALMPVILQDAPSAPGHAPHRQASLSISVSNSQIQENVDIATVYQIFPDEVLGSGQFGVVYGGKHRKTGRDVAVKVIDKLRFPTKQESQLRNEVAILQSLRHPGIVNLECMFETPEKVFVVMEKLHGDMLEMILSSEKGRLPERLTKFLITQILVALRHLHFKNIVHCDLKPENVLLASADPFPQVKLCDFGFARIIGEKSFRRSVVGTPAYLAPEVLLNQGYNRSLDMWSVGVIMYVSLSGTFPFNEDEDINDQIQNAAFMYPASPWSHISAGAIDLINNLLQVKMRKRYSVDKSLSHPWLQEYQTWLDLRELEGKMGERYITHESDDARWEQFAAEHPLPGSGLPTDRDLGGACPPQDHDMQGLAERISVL
# [11] = target: T3, Serine/threonine-protein kinase D2 (Homo sapiens); details: at 1 µM
# [12] = target: T4, Serine/threonine-protein kinase D3 (Homo sapiens) (UniProt O94806); details: at 0.1 µM
# T4 sequence (whole entry): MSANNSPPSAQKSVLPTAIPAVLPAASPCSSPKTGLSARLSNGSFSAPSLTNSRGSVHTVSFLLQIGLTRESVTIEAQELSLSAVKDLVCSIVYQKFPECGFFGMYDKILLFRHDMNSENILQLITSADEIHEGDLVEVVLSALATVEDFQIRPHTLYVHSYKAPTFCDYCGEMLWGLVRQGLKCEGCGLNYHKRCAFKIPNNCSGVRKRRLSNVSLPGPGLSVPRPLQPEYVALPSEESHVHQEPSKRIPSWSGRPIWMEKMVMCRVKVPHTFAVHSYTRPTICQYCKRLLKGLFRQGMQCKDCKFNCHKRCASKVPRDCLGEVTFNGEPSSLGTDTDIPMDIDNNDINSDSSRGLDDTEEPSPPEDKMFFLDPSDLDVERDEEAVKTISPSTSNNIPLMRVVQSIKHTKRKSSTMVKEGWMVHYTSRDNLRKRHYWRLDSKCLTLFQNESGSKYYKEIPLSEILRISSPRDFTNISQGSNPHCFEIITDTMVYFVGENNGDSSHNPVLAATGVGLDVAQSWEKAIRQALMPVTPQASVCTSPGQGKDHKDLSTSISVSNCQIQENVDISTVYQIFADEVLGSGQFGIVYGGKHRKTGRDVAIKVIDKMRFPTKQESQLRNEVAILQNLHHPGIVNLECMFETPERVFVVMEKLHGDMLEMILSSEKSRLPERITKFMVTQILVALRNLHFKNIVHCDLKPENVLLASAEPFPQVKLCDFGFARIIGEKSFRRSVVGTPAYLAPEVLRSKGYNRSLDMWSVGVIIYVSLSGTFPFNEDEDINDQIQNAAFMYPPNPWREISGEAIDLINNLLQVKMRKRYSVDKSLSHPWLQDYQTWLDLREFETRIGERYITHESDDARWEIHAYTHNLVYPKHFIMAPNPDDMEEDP
# [13] = target: T4, Serine/threonine-protein kinase D3 (Homo sapiens); details: at 1 µM
# [14] = target: T5, cGMP-dependent protein kinase 1 (Homo sapiens) (UniProt Q13976); details: at 0.1 µM
# T5 sequence (whole entry): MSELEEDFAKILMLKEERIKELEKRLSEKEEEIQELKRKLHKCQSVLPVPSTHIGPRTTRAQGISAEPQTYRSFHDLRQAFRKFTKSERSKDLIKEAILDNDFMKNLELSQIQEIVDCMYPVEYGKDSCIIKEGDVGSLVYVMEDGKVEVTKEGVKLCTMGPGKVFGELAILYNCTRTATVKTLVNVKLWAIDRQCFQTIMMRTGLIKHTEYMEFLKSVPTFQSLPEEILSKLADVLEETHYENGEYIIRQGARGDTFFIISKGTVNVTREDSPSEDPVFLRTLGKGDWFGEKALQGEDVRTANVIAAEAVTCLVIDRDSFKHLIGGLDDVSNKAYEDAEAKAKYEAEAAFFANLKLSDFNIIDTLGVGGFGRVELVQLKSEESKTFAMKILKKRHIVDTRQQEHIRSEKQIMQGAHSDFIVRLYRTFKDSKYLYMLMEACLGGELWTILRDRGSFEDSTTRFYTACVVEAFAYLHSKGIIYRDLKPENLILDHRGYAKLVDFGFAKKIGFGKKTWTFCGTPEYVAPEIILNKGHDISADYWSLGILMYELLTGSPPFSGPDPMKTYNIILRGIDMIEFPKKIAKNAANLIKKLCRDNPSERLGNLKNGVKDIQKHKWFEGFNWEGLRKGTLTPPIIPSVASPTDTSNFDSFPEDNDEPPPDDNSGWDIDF
# [15] = target: T5, cGMP-dependent protein kinase 1 (Homo sapiens); details: at 1 µM
# [16] = target: T6, cGMP-dependent protein kinase 2 (Homo sapiens) (UniProt Q13237); details: at 0.1 µM
# T6 sequence (whole entry): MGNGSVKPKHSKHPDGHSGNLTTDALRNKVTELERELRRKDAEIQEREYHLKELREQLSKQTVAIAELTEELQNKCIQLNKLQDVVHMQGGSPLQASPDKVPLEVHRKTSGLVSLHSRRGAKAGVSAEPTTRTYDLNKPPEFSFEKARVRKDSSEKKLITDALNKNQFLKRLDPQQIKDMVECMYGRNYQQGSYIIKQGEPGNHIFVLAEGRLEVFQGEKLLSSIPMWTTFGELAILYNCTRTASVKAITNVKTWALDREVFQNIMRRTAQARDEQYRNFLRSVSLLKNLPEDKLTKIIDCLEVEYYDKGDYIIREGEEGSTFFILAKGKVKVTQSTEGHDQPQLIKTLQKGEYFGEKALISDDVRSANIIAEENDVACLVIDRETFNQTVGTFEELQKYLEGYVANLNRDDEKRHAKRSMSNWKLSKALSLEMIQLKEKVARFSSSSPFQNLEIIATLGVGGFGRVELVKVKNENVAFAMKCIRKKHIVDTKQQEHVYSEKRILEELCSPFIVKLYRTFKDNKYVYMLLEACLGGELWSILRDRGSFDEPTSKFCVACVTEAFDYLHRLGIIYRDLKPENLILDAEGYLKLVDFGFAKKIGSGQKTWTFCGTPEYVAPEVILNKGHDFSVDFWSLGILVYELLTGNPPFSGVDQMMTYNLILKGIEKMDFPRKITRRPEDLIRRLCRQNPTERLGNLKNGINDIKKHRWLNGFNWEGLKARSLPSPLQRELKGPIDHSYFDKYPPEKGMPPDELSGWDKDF
# [17] = target: T6, cGMP-dependent protein kinase 2 (Homo sapiens); details: at 1 µM
# [18] = target: T7, cAMP-dependent protein kinase catalytic subunit PRKX (Homo sapiens) (UniProt P51817); details: at 0.1 µM
# T7 sequence (whole entry): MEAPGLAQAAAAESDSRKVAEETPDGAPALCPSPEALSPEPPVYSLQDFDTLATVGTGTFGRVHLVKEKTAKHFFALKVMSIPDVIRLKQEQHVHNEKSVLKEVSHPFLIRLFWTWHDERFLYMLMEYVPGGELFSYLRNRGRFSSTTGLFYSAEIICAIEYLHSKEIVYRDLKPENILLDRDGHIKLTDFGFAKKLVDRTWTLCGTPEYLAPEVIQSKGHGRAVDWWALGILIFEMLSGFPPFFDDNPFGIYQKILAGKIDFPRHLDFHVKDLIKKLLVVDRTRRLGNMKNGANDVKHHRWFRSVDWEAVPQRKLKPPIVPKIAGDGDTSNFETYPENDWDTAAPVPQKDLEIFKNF
# [19] = target: T7, cAMP-dependent protein kinase catalytic subunit PRKX (Homo sapiens); details: at 1 µM
# [20] = target: Rho-associated protein kinase 1 (Homo sapiens) (UniProt Q13464); details: at 0.1 µM;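 further: values are mean percent inhibition of ROCK1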
# Sequence of Rho-associated protein kinase 1 (Homo sapiens) (Q13464 2-1354 limits assumed): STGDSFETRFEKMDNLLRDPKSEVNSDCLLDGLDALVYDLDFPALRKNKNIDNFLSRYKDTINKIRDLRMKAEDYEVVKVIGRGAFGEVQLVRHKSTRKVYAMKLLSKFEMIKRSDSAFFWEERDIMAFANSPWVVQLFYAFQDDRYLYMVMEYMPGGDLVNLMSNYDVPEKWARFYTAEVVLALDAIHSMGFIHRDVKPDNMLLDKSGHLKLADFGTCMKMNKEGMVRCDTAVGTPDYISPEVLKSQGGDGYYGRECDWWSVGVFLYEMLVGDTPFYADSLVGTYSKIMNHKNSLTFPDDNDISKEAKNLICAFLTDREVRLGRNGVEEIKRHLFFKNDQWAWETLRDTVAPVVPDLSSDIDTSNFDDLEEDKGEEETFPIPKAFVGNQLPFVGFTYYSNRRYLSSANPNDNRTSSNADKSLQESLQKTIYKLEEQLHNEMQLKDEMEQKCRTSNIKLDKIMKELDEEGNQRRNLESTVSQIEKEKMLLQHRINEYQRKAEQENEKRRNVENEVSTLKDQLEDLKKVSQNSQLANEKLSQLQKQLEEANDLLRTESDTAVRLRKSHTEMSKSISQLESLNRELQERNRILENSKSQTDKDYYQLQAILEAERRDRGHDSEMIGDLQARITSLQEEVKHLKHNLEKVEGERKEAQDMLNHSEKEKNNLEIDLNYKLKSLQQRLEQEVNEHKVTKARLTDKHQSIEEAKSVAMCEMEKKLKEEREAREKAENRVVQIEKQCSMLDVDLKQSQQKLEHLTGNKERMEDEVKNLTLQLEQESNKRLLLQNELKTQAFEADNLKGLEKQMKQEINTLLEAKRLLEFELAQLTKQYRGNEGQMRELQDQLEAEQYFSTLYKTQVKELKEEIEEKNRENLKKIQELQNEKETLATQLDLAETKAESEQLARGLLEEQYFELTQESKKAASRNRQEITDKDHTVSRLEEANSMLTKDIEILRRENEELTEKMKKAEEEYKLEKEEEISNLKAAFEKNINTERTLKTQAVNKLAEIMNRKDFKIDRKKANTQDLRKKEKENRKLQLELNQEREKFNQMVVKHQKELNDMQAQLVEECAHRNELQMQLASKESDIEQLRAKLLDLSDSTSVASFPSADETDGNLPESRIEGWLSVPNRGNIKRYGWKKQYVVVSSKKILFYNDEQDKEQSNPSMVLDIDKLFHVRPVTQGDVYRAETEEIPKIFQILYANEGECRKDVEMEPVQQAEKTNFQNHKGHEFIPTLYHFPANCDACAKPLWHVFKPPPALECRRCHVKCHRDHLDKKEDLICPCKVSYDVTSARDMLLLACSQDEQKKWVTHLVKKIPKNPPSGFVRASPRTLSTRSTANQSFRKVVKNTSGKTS
# Sequence of Protein kinase C theta type (Homo sapiens) (Q04759 whole entry, looked up): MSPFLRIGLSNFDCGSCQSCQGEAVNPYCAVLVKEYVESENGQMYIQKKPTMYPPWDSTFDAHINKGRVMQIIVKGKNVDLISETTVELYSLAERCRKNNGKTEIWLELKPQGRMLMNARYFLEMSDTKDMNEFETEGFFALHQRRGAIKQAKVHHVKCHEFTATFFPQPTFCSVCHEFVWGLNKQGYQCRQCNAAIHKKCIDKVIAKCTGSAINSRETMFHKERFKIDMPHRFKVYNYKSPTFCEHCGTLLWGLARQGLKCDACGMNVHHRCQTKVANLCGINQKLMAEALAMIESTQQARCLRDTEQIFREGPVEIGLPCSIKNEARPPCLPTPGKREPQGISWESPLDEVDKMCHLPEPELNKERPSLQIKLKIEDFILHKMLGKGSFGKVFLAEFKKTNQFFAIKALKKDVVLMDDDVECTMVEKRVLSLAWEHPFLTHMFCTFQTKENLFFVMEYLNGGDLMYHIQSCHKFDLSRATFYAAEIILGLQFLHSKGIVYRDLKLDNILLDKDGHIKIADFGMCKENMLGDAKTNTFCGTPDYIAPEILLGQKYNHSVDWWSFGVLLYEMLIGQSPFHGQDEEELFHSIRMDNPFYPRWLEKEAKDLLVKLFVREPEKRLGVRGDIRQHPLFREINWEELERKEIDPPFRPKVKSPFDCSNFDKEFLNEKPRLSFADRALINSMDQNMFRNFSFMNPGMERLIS
# Sequence of Protein kinase C beta type (Homo sapiens) (P05771 2-671 limits assumed): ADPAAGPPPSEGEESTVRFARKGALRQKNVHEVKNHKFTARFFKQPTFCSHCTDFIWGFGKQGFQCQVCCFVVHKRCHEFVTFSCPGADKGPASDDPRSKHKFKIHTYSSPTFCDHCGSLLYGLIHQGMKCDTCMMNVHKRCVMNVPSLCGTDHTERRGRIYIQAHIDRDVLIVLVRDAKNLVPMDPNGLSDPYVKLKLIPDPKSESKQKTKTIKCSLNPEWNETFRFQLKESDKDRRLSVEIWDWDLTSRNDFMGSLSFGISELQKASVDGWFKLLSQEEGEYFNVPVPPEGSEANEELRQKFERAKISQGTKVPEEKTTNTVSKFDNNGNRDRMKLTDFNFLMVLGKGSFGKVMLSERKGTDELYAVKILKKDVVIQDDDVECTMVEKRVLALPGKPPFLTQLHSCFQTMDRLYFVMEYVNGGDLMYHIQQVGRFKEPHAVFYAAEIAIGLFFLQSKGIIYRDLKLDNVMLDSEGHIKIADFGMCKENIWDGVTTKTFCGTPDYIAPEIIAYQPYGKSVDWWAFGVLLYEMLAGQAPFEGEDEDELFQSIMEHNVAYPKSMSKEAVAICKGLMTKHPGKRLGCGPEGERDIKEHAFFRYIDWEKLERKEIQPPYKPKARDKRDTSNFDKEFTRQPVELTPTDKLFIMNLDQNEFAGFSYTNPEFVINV
SMILES,inhibition [1],inhibition [2],inhibition [3],inhibition [4],inhibition [5],inhibition [6],inhibition [7],inhibition [8],inhibition [9],inhibition [10],inhibition [11],inhibition [12],inhibition [13],inhibition [14],inhibition [15],inhibition [16],inhibition [17],inhibition [18],inhibition [19],inhibition [20]
COC(=O)Nc1nc2ccc(Oc3ccc(NC(=O)Nc4cc(C(F)(F)F)ccc4F)cc3)cc2s1,0.59%,-0.25%,0.66%,-0.27%,-1.1%,-0.19%,-0.04%,0.06%,0.84%,-0.61%,1.09%,0.52%,0.53%,1.65%,2.05%,1.07%,1.92%,0.15%,-0.17%,0.74%
CS(=O)(=O)Nc1ccc(-c2ccc3c(NC(=O)C4CC4)n[nH]c3c2)cc1,4.43%,0.75%,3.13%,1.56%,-0.36%,1.18%,1.78%,2.7%,4.68%,3.14%,5.01%,3.46%,6.13%,2.24%,3.26%,1.29%,2.97%,1.03%,-0.97%,0.87%
